# Tested on: not listed separately
# Assay: JC-1 mitochondrial potential readout, lung cancer cells – cell-based, A549, JC-1 fluorescence, basal, 24 h, 100 nL, profiling panel (AID 1138);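 further: A549 lung adenocarcinoma cells under basal conditions with no added stimulus; test concentration not given here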
# Conditions: higher = more signal
row,SMILES,z-score
1,COc1cc2c(cc1OC)CN(C(=O)[C@@H]1[C@H]3C(=O)O[C@H](c4ccccc4)[C@H](c4ccccc4)N3[C@H](c3ccccc3OCCO)[C@@]13C(=O)Nc1ccc(C#CCCO)cc13)CC2,-0.426
2,C[N+](C)(C)CCCCNC(=O)[C@@H]1C[C@@H]2C(=O)N[C@@H](Cc3ccccc3)C(=O)N2[C@@H]1c1cccc(OCCO)c1,1.21
3,COCCOC(=O)N1C(=O)[C@@]2(c3cc(C#CCC(C(=O)OC)C(=O)OC)ccc31)[C@H](C(=O)Nc1nc3ccccc3s1)[C@H]1C(=O)O[C@H](c3ccccc3)[C@H](c3ccccc3)N1[C@@H]2c1ccccc1OCCO,-2.07
4,CCC[C@@H]1C[C@@]1(CCC)[C@@H](NS(=O)(=O)c1cccc2cccnc12)c1ccc(Cl)cc1,2.3
5,C=CCNC(=O)[C@@H]1[C@H]2C(=O)O[C@H](c3ccccc3)[C@H](c3ccccc3)N2[C@H](c2ccc(O)cc2)[C@@]12C(=O)N(C(=O)OCCOC)c1ccc(C#CCNC(N)=O)cc12,-0.564
6,COCCOC(=O)N1C(=O)[C@@]2(c3cc(C#CCCO)ccc31)[C@H](C(=O)N1CCCCCCC1)[C@H]1C(=O)O[C@H](c3ccccc3)[C@H](c3ccccc3)N1[C@@H]2c1ccc(OCCO)cc1,-0.821
7,COC(=O)[C@@]1(CCC(=O)OC(C)(C)C)N=C(c2ccc(OCCCO)cc2)O[C@H]1c1ccccc1N=[N+]=[N-],1.01
8,CCCCCN1CC=CC23O[C@@H]4/C=C\CCC(C)OC(=O)C4[C@H]2C(=O)N(C(C)CO)[C@@H]3C1=O (stereo partly drawn),0.157
9,Cc1ccc(S[C@]2(C(=O)NC3CC3)CC(=O)N(Cc3ccccc3)[C@@H]2c2ccc(CO)cc2I)cc1,2.49
10,O=C1NC(=O)C2C1C=CC(C(O)c1cccs1)N2Nc1ccc(Cl)cc1Cl (stereo not drawn),-0.384
11,C=CCC(OC(C)=O)[C@@H]1[C@@H](N(Cc2ccc(-c3ccccc3)cc2)C(=O)c2cccc3ccccc23)c2cc(OCCCO)ccc2N1C(=O)c1ccc(-c2ccccc2)cc1 (stereo partly drawn),1.68
12,CCOC(=O)C[C@H]1[C@H](OC(=O)c2ccc(C(=O)c3ccccc3)cc2)[C@@H](NC(=O)c2ccccc2)c2cc(OCCCO)ccc2N1C(=O)c1ccc2ccccc2n1,0.586
13,COc1cc2c(cc1O)C(C1CC1)N(Cc1sc3ccccc3c1Cl)CC2 (stereo not drawn),-1.55

# Tested on: Lefty1
# Assay: Lefty1 protein binding to printed compounds – biochemical, small-molecule microarray, 635/667 nm fluorescence, primary screen (AID 1139)
# Conditions: fluorescence 635/667, higher = more signal
row,SMILES,composite z-score
1,COCCOC(=O)N1C(=O)[C@@]2(c3ccccc31)[C@H](c1ccc(O)cc1)N1[C@H](c3ccccc3)[C@H](c3ccccc3)OC(=O)[C@H]1[C@@H]2C(=O)Nc1nc2ccccc2s1,0.259
2,NC(=O)NCC#Cc1ccc2c(c1)[C@]1(C(=O)N2)[C@H](C(=O)Nc2nc3ccccc3s2)[C@H]2C(=O)O[C@H](c3ccccc3)[C@H](c3ccccc3)N2[C@@H]1c1ccccc1OCCO,1.34
3,COCCOC(=O)N1C(=O)[C@@]2(c3ccccc31)[C@H](c1ccccc1OCCO)N1[C@H](c3ccccc3)[C@H](c3ccccc3)OC(=O)[C@H]1[C@@H]2C(=O)N1CCN(c2ncccn2)CC1,0.962
4,COC(=O)[C@@]1(Cc2ccc(F)cc2)[C@H]2c3cc(C(=O)N4CCCC4)n(CCCNc4ncc(C(F)(F)F)cc4Cl)c3C[C@H]2CN1C(=O)c1ccccc1,-0.695
5,CC(C)C[C@@H]1NC(=O)[C@@H]2C[C@H](C(=O)NCc3ccc(F)cc3)[C@H](c3cccc(OCCO)c3)N2C1=O,0.616
6,C=CCC(OC(C)=O)[C@@H]1[C@@H](N(Cc2cc3ccccc3o2)C(=O)c2cccc3ccccc23)c2cc(OCCCO)ccc2N1C(=O)c1ccc(-c2ccccc2)cc1 (stereo partly drawn),0.218
7,C#C[C@H](O[Si](C#Cc1ccc(Oc2ccccc2)cc1)(C(C)C)C(C)C)c1ccccc1,0.104
8,O=C1N[C@@H](Cc2ccccc2)C(=O)N2[C@@H]1C[C@@H](C(=O)O)[C@H]2c1cccc(OCCO)c1,1.49
9,COCCCNC(=O)[C@@]1(C)c2ccccc2C(=O)N(C(C)C)[C@H]1c1ccc(CO)cc1,0.499
10,C=CCN1C(=O)[C@@]2(Cc3ccccc31)N=C(c1ccc(OCCCO)cc1)O[C@H]2c1ccccc1,0.368
11,CN(C)CCCCCCNC(=O)[C@H]1C[C@H]2C(=O)N[C@@H](CCCCN)C(=O)N2[C@H]1c1cccc(OCCO)c1,1.41
12,COc1cc2c(cc1OC)CN(C(=O)[C@H]1[C@@H]3C(=O)O[C@@H](c4ccccc4)[C@@H](c4ccccc4)N3[C@@H](c3ccc(O)cc3)[C@]13C(=O)Nc1ccccc13)CC2,0.331
13,C=CC1(C(=O)OC)CC=C(C(=O)OC)CC1 (stereo not drawn),0.308
14,CCCC=C(CCC)[C@@H](NC(=O)c1cccs1)c1ccc(C(F)(F)F)cc1,0.735
15,C=CCNC(=O)[C@@H]1[C@H]2C(=O)O[C@H](c3ccccc3)[C@H](c3ccccc3)N2[C@H](c2ccccc2OCCO)[C@@]12C(=O)N(C(=O)OCCOC)c1ccccc12,1.29
16,COC(=O)C[C@H]1O[C@]2(C(=O)N(C)c3ccccc32)[C@@H](C)[C@@H]1[Si](C)(C)F,1.33
17,C=CCOC(=O)[C@@H]1[C@H]2C(=O)O[C@H](c3ccccc3)[C@H](c3ccccc3)N2[C@H](c2ccc(OCCOC(=O)[C@@H]3C[C@@H]4C(=O)NCC(=O)N4[C@@H]3c3ccc(O)cc3)cc2)[C@@]12C(=O)Nc1ccc(I)cc12,0.734
18,COc1ccc(CCNC(=O)[C@@]2(C)c3ccccc3C(=O)N(C(C)C)[C@H]2c2ccc(CO)cc2)cc1,0.826

row,SMILES,composite z-score
1,C=C(CC1([C@@H](NP(=O)(c2ccccc2)c2ccccc2)[C@H]2C[C@@H]2CCCC)CC1)c1ccccc1,-0.415
2,COC(=O)[C@H](Cc1ccccc1)N1CC2=C[C@@H](C3CC3)n3c(=O)n(C)c(=O)n3[C@H]2[C@@H]1[C@@H](O)Cc1ccccc1,0.972
3,C=C(/C(=C/C[C@H](OC(C)=O)c1ccc(CO)o1)c1cc(C(=O)OC)ccc1OC)C(C)C,0.864
4,[N-]=[N+]=Nc1ccccc1[C@H]1OC(c2ccc(OCCCO)cc2)=N[C@@]1(CCS(=O)(=O)c1ccccc1)C(N)=O,-0.142
5,COc1cc2c(cc1OC)CN(C(=O)[C@@H]1[C@H]3C(=O)O[C@H](c4ccccc4)[C@H](c4ccccc4)N3[C@H](c3ccccc3OCCO)[C@@]13C(=O)Nc1ccc(C#CCCO)cc13)CC2,0.904
6,C[N+](C)(C)CCCCNC(=O)[C@@H]1C[C@@H]2C(=O)N[C@@H](Cc3ccccc3)C(=O)N2[C@@H]1c1cccc(OCCO)c1,0.245
7,COCCOC(=O)N1C(=O)[C@@]2(c3cc(C#CCC(C(=O)OC)C(=O)OC)ccc31)[C@H](C(=O)Nc1nc3ccccc3s1)[C@H]1C(=O)O[C@H](c3ccccc3)[C@H](c3ccccc3)N1[C@@H]2c1ccccc1OCCO,0.275
8,CCC[C@@H]1C[C@@]1(CCC)[C@@H](NS(=O)(=O)c1cccc2cccnc12)c1ccc(Cl)cc1,-0.605
9,C=CCNC(=O)[C@@H]1[C@H]2C(=O)O[C@H](c3ccccc3)[C@H](c3ccccc3)N2[C@H](c2ccc(O)cc2)[C@@]12C(=O)N(C(=O)OCCOC)c1ccc(C#CCNC(N)=O)cc12,1.03
10,COCCOC(=O)N1C(=O)[C@@]2(c3cc(C#CCCO)ccc31)[C@H](C(=O)N1CCCCCCC1)[C@H]1C(=O)O[C@H](c3ccccc3)[C@H](c3ccccc3)N1[C@@H]2c1ccc(OCCO)cc1,1.6
11,COC(=O)[C@@]1(CCC(=O)OC(C)(C)C)N=C(c2ccc(OCCCO)cc2)O[C@H]1c1ccccc1N=[N+]=[N-],0.303
12,CCCCCN1CC=CC23O[C@@H]4/C=C\CCC(C)OC(=O)C4[C@H]2C(=O)N(C(C)CO)[C@@H]3C1=O (stereo partly drawn),0.696
13,Cc1ccc(S[C@]2(C(=O)NC3CC3)CC(=O)N(Cc3ccccc3)[C@@H]2c2ccc(CO)cc2I)cc1,-1.86
14,O=C1NC(=O)C2C1C=CC(C(O)c1cccs1)N2Nc1ccc(Cl)cc1Cl (stereo not drawn),-0.245
15,C=CCC(OC(C)=O)[C@@H]1[C@@H](N(Cc2ccc(-c3ccccc3)cc2)C(=O)c2cccc3ccccc23)c2cc(OCCCO)ccc2N1C(=O)c1ccc(-c2ccccc2)cc1 (stereo partly drawn),-0.111
16,CCOC(=O)C[C@H]1[C@H](OC(=O)c2ccc(C(=O)c3ccccc3)cc2)[C@@H](NC(=O)c2ccccc2)c2cc(OCCCO)ccc2N1C(=O)c1ccc2ccccc2n1,0.536
17,COc1cc2c(cc1O)C(C1CC1)N(Cc1sc3ccccc3c1Cl)CC2 (stereo not drawn),-0.619
